# Screen size: about 5,500 compounds; about 2,000 (36%) were called active. About 18% were inconclusive and are not listed. The list shows a part of the results. A number with no mark means an inactive call. Cut-off read from the data, not from the text of the source: active = normalized growth mostly below about 0.91 (no sharp cut-off); inconclusive = no clear call, values can overlap the other calls; inactive = mostly above about 0.92.
# Experiment: chemical genetic growth profiling, strain panel (AID 1159580);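 note: tested at 20 µM; growth read once vehicle control cultures reached saturation at 30 °C; 1 = growth at the plate median or of vehicle wells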
# Details: S. cerevisiae deletion strains, growth OD
# [1] = locus YAL013W, strain DEP1, stronger effect = lower value
# [2] = locus YBR229C, strain ROT2, stronger effect = lower value
# [3] = locus YCL061C, strain MRC1, stronger effect = lower value
# [4] = locus YDL101C, strain DUN1, stronger effect = lower value
# [5] = locus YDL134C, strain PPH21, stronger effect = lower value
# [6] = locus YDR150W, strain NUM1, stronger effect = lower value
# [7] = locus YEL061C, strain CIN8, stronger effect = lower value
# [8] = locus YGR078C, strain PAC10, stronger effect = lower value
# [9] = locus YHR030C, strain SLT2, stronger effect = lower value
# [10] = locus YHR087W, strain rtc3, stronger effect = lower value
# [11] = locus YJL187C, strain SWE1, stronger effect = lower value
# [12] = locus YJR043C, strain POL32, stronger effect = lower value
# [13] = locus YJR075W, strain HOC1, stronger effect = lower value
# [14] = locus YKL190W, strain CNB1, stronger effect = lower value
# [15] = locus YLR039C, strain RIC1, stronger effect = lower value
# [16] = locus YLR058C, strain SHM2 (second series), stronger effect = lower value
# [17] = locus YLR085C, strain ARP6, stronger effect = lower value
# [18] = locus YLR262C, strain YPT6, stronger effect = lower value
# [19] = locus YML094W, strain GIM5, stronger effect = lower value
# [20] = locus YMR219W, strain ESC1, stronger effect = lower value
# [21] = locus YMR263W, strain SAP30, stronger effect = lower value
# [22] = locus YNL153C, strain GIM3, stronger effect = lower value
# [23] = locus YNL298W, strain CLA4 (second series), stronger effect = lower value
# [24] = locus YNL322C, strain KRE1, stronger effect = lower value
# [25] = locus YNR030W, strain Alg12, stronger effect = lower value
# [26] = locus YPL055C, strain LGE1, stronger effect = lower value
# [27] = locus YPL241C, strain CIN2, stronger effect = lower value
# [28] = locus YPR135W, strain CTF4, stronger effect = lower value
smiles,measurement,setting,value
CCCCCCCCCCCCN1CNC(=S)NC1,normalized growth,[1],0.804 (active)
same,normalized growth,[2],0.81 (active)
same,normalized growth,[3],0.68 (active)
same,normalized growth,[4],0.652 (active)
same,normalized growth,[5],0.451 (active)
same,normalized growth,[6],0.846
same,normalized growth,[7],0.441 (active)
same,normalized growth,[8],0.813 (active)
same,normalized growth,[9],0.291 (active)
same,normalized growth,[10],0.767 (active)
same,normalized growth,[11],0.688 (active)
same,normalized growth,[12],0.727 (active)
same,normalized growth,[13],0.858 (active)
same,normalized growth,[14],0.515 (active)
same,normalized growth,[15],0.985
same,normalized growth,[16],0.988
same,normalized growth,[17],0.141 (active)
same,normalized growth,[18],1.01
same,normalized growth,[19],0.513 (active)
same,normalized growth,[20],0.786 (active)
same,normalized growth,[21],0.782 (active)
same,normalized growth,[22],0.801 (active)
same,normalized growth,[23],0.325 (active)
same,normalized growth,[24],0.956
same,normalized growth,[25],0.419 (active)
same,normalized growth,"locus YOL006C, strain TOP1, stronger effect = lower value",0.123 (active)
same,normalized growth,[26],0.541 (active)
same,normalized growth,[27],0.484 (active)
same,normalized growth,[28],0.382 (active)
S=C1NCN(CCN2CCCC2)CN1,normalized growth,[1],1
same,normalized growth,[2],0.996
same,normalized growth,[3],0.988
same,normalized growth,[4],0.984
same,normalized growth,[5],0.975
same,normalized growth,[6],0.96
same,normalized growth,[7],1.03
same,normalized growth,[8],0.997
same,normalized growth,[9],1.04
same,normalized growth,[10],1.04
same,normalized growth,[11],1.01
same,normalized growth,[12],0.986
same,normalized growth,[13],0.997
same,normalized growth,[14],0.977
same,normalized growth,[15],0.991
same,normalized growth,[16],1.01
same,normalized growth,[17],0.98
same,normalized growth,[18],0.972
same,normalized growth,[19],1
same,normalized growth,[20],1.01
same,normalized growth,[21],1
same,normalized growth,[22],0.993
same,normalized growth,[23],0.987
same,normalized growth,[24],0.995
same,normalized growth,[25],0.994
same,normalized growth,[26],1.01
same,normalized growth,[27],0.973
same,normalized growth,[28],0.962
Cn1c2c(c(=O)n(C)c1=O)CN(CCCCCCO)CN2,normalized growth,[1],1
same,normalized growth,[2],1.01
same,normalized growth,[3],1.01
same,normalized growth,[4],1
same,normalized growth,[5],1.02
same,normalized growth,[6],0.982
same,normalized growth,[7],1.01
same,normalized growth,[8],0.999
same,normalized growth,[9],1.07
same,normalized growth,[10],1
same,normalized growth,[12],0.99
same,normalized growth,[13],1.01
same,normalized growth,[14],0.994
same,normalized growth,[15],1.02
same,normalized growth,[16],1
same,normalized growth,[17],1.1
same,normalized growth,[18],1.03
same,normalized growth,[19],1.05
same,normalized growth,[20],1
same,normalized growth,[21],1
same,normalized growth,"locus YMR307W, strain GAS1, stronger effect = lower value",1.04
same,normalized growth,"locus YNL128W, strain TEP1, stronger effect = lower value",1.01
same,normalized growth,[22],0.999
same,normalized growth,[23],1.1
same,normalized growth,[24],0.998
same,normalized growth,[25],1.04
same,normalized growth,[26],1.02
same,normalized growth,[27],1.05
same,normalized growth,[28],1.02
